SMILES strings stand for the structures. Results filed as inconclusive are left out. A number with no mark means an inactive call. The call rests on the fitted dose curve; in most records, active means well fitted inhibition curve with a large enough effect; inconclusive means small, poorly fitted or top-dose-only effect; inactive means no such curve, though single readings can be large or run the other way.

The source of these data is PubChem BioAssay (NCATS).
On the % scale 0 is the no-effect control and ±100 the full control effect.

A short description of the assay: qHTS assay to identify inhibitors of the type 1 interferon - major histocompatibility complex class I in skeletal muscle: Counter screen cell viability and HiBit confirmation (AID 1347412). Further: nearly all actives have a fitted effect of over 60% in size. The conditions noted are these: iHSKM muscle cells + IFN-b, HiBiT or CellTiter-Glo, 24 h; Viability; at 45.9 µM (top of the series). The method, boiled down: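 CRISPR HLA-B*08:01-HiBit immortalized human myoblasts (C25cl48) stimulated with 4 ng/ml IFN-beta and compounds (12-point 1:3, top 46 uM final) for 24 h at 37 C. Duplicate plates read by HiBit lytic luminescence or CellTiter Glo ATP.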
A general note: Quantitative high-throughput screening tests each substance at several concentrations.
For `Cc1ccc(-c2ncn(-c3ccc(Nc4nccc(-c5cccc(N6CCOCC6)c5)n4)cc3)n2)cn1`, the activity change, negative = inhibition was -8.69%. As for `CC(C)(C)c1cnc(CSc2cnc(NC(=O)C3CCNCC3)s2)o1`, the activity change, negative = inhibition was 9.32%.

Take `CC(C)[C@H](C(=O)Nc1ccc(C(=O)NO)cc1)c1ccccc1`: the activity change, negative = inhibition is -7.44%. On to `O=C(NC1CCNCC1)c1[nH]ncc1NC(=O)c1c(Cl)cccc1Cl`, for which the activity change, negative = inhibition is 4.1%.

As to `CC[C@@H]1C(=O)N(C)c2cnc(Nc3ccc(C(=O)NC4CCN(C)CC4)cc3OC)nc2N1C1CCCC1`, the activity change, negative = inhibition is -4.51%. As to `CC(C)(C)c1cc(C(C)(C)C)c(NC(=O)c2c[nH]c3ccccc3c2=O)cc1O`, the activity change, negative = inhibition was -12%. With `Cn1cncc1[C@@](N)(c1ccc(Cl)cc1)c1ccc2c(c1)c(-c1cccc(Cl)c1)cc(=O)n2C`, the activity change, negative = inhibition was -17.4%. Consider `COc1cc(C(C)C)c2c(c1)S(=O)(=O)N(COc1cc(=O)n3cccc(OCCN4CCCCC4)c3n1)C2=O`, for which the activity change, negative = inhibition is -20.7%. With `COC(=O)C[C@](O)(CCCC(C)(C)O)C(=O)O[C@@H]1C(OC)=C[C@]23CCCN2CCc2cc4c(cc2[C@H]13)OCO4`, the activity change, negative = inhibition was 0.0855%. Take `CN(c1ncccc1CNc1nc(Nc2ccc3c(c2)CC(=O)N3)ncc1C(F)(F)F)S(C)(=O)=O`: the activity change, negative = inhibition was 13.6%. For `C[C@@]12O[C@@H](C[C@]1(O)CO)n1c3ccccc3c3c4c(c5c6ccccc6n2c5c31)CNC4=O`, the activity change, negative = inhibition was -0.759%.

With `CC[C@H](CO)Nc1nc(NCc2ccccc2)c2ncn(C(C)C)c2n1`, the activity change, negative = inhibition was -8.22%. Consider `COc1cc2c(cc1-c1c(C)noc1C)ncc1[nH]c(=O)n([C@H](C)c3ccccn3)c12`, for which the activity change, negative = inhibition is 1.25%. On to `Cc1cc(Nc2cc(NC(=O)c3c(Cl)cccc3Cl)ccn2)nc(N)n1`, for which the activity change, negative = inhibition was 21.4%.
